PMC5540273 (PLoS ONE, 2017)

test system: DDR1
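Further: kd values determined as follow-up on hits from a single-replicate KINOMEscan panel screen.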

| SMILES | Kd |
| --- | --- |
| Cc1ccc(NC(=O)Nc2ccccc2F)cc1-c1ccc(C(=O)Nc2ccncc2)cc1 [GSK1398477] | 180 nM |
| Cc1ccc(NC(=O)c2ccc(Cl)cc2)cc1-c1ccc(C(=O)Nc2ccncc2)cc1 [GSK1398467] | 710 nM |
| Cc1ccc(NC(=O)Nc2ccc(Cl)cc2)cc1-c1ccc(C(=O)Nc2ccncc2)cc1 [GSK1398472] | 73 nM |
| Nc1nccc(-c2c(-c3ccc(F)cc3)ncn2C2CCN(Cc3ccccc3)CC2)n1 [SB-219980] | 140 nM |
| CS(=O)(=O)CCNCc1nc(-c2ccc3ncnc(Nc4ccc(OCc5ccccc5)c(Cl)c4)c3c2)cs1.Cl [GW582764] | > 10000 nM |
| Cc1ccc(NC(=O)Nc2ccccc2)cc1-c1ccc(C(=O)Nc2ccncc2)cc1 [GSK1398471] | 180 nM |
| COc1cccc(C2=C(Nc3cc(Cl)c(O)c(Cl)c3)C(=O)NC2=O)c1 [SB-390767] | > 10000 nM |
| COc1ccc(Nc2nccc(N3CCC(NC(=O)c4cc5ccccc5s4)C3)n2)cc1 (centres unmarked) [GSK1379738] | > 10000 nM |
| COc1cccc(NC(=O)Nc2ccc(C)c(-c3ccc(C(=O)Nc4ccncc4)cc3)c2)c1 [GSK1398474] | 270 nM |
| CS(=O)(=O)Cc1ccc(Nc2nccc(-c3c(-c4cccc(NC(=O)C5CCCCC5)c4)nn4ncccc34)n2)cc1 [GSK350559] | 23 nM |
| Cc1ccc(NC(=O)Nc2ccc(Cl)c(C(F)(F)F)c2)cc1-c1ccc(C(=O)Nc2ccncc2)cc1 [GSK1398470] | 120 nM |
| COc1ccc2cc(-c3nc(-c4ccccc4C(C)C)[nH]c3-c3ccncc3)ccc2c1 [SB-660566] | 330 nM |

test system: T1, DMPK2
T1 construct: gene CDC42BPG

| SMILES | Kd |
| --- | --- |
| Fc1ccc(-c2nn3cccc(F)c3c2-c2ccncc2)cc1 [GW475620] | 1000 nM |
| CC(=O)c1c(C)c2cnc(Nc3ccc(N4CCNCC4)cn3)nc2n(C2CCCC2)c1=O | > 10000 nM |
| CCn1c(-c2c(N)noc2C)nc2cnccc21 [SB-737856] | > 10000 nM |
| Fc1ccc(-c2nc3n(c2-c2ccncc2)CCS3)cc1 [GI98581] | 1200 nM |

test system: T2, DRAK1
T2 construct: gene STK17A

| SMILES | Kd |
| --- | --- |
| CNc1nc(-c2ccc3c(N)n[nH]c3c2)cc(N2C[C@@H](C(=O)Nc3ccccc3)CC[C@H]2C)n1 [GSK2298859] | 89 nM |
| CC[C@@H]1CO[C@H](C(=O)Nc2ccccc2)CN1c1cc(-c2ccc3c(N)n[nH]c3c2)nc(NC)n1 [GSK2376236] | 220 nM |
| CC(C)c1cc(-c2ccc3c(N)n[nH]c3c2)nc(N)n1 [GSK2250882] | 29 nM |
| CNc1cc(-c2ccc3c(N)n[nH]c3c2)nc(N)n1 [GSK2224810] | 89 nM |
| Cn1cncc1-c1cc2c(Nc3ccc(OCc4ccccc4)cc3)ncnc2cn1 [GW281179] | > 10000 nM |

test system: EPHB6

| SMILES | Kd |
| --- | --- |
| FC(F)(F)c1ccccc1-c1cc(-c2c[nH]nc2-c2ccccn2)ccn1 [GW679396] | 8500 nM |
| Nc1ncnc2occ(-c3ccc4c(c3)CCN4C(=O)Cc3cc(F)ccc3F)c12 [GSK2645446] | 500 nM |
| COC(=O)C(NC(=O)NC1CCN(c2ccnc(Nc3ccc(F)cc3)n2)C1)c1ccccc1 (centres unmarked) [GSK1379712] | 58 nM |
| COc1ccc(Nc2nccc(N3CCC(NC(=O)C(C)c4ccc(Cl)cc4)CC3)n2)cc1 (centres unmarked) [GSK1379812] | > 10000 nM |

test system: ERBB2

| SMILES | Kd |
| --- | --- |
| COc1cc2ncnc(Nc3cccc(Br)c3)c2cc1OC.Cl [GI230329] | 85 nM |
| CS(=O)(=O)CCNCc1nc(-c2ccc3ncnc(Nc4ccc5c(cnn5Cc5ccccc5)c4)c3c2)cs1.Cl.Cl [GW569716] | 1.1 nM |
| CS(=O)(=O)CCNCc1nc(-c2ccc3ncnc(Nc4ccc(OCc5ccccc5)c(Cl)c4)c3c2)cs1.Cl [GW582764] | 4 nM |
| Cn1cncc1-c1cc2c(Nc3ccc(OCc4ccccc4)cc3)ncnc2cn1 [GW281179] | 17 nM |

test system: T3, ERK8
T3 construct: gene MAPK15

| SMILES | Kd |
| --- | --- |
| Cc1cccc2c(-c3ccncn3)c(-c3ccc(F)cc3)nn12 [GW515532] | > 10000 nM |
| O=C(Nc1n[nH]c2cc(-c3ccsc3)ccc12)C1CC1 [SB-732932] | 48 nM |
| O=C(Nc1n[nH]c2nc(-c3cccs3)c(Br)cc12)C1CC1 [SB-735297] | 130 nM |
